Assay results: the supplement of paper PMC4840960
Where a name gives a salt, the structure may show the parent alone.

System: E18 rat cortical neuron-glia co-culture
Test: myelination (MBP fiber length per Olig2+ nucleus), % of 1 µM DAPT response (DMSO = 0) (% of DAPT); higher = more myelination, active = 50 or more
Settings: 5 µM; treatment time: 8 days (DIV5-DIV13)
Procedure, shortened: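 Primary E18 rat cortical co-cultures (papain-dissociated, 20,000 cells/well on poly-d-lysine/laminin 96-well plates) received library compounds at 1 or 5 µM in myelination medium from DIV5 to DIV13. Cells were fixed in 4 % paraformaldehyde and immunostained for MBP and Olig2 with DAPI, and four 10X fields per well in duplicate wells were analysed. Myelination was continuous straight MBP fiber length per Olig2+ nucleus, normalised to 0.1 % DMSO (0) and a 1 µM positive control (100).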

myelination, inactive:
CC(=O)SCC(Cc1ccccc1)C(=O)NCC(=O)OCc1ccccc1 (stereo not given) [Racecadotril] -8.19
CCOC(=O)C1=C(C)NC(C)=C(C(=O)OC)C1c1cccc([N+](=O)[O-])c1 (stereo not given) [Nitrendipine] 1.09
CC(C(=O)O)c1cccc(C(=O)c2ccccc2)c1 (stereo not given) [Ketoprofen] -3.55
O=C(O)Cc1ccccc1Nc1c(Cl)cccc1Cl [Diclofenac] -15.6
COc1cc(Cc2cnc(N)nc2N)cc(OC)c1OC [Trimethoprim] 5.27
CN(C)CCOC(c1ccccc1)c1ccccc1 [Diphenhydramine] -17.4
N[C@@H](C(=O)N[C@@H]1C(=O)N2C(C(=O)O)=C(CSc3c[nH]nn3)CS[C@H]12)c1ccc(O)cc1 [Cefatrizine] -4.37
COCCCC/C(=N\OCCN)c1ccc(C(F)(F)F)cc1 [Fluvoxamine] -9.1
C[C@]12CC[C@@H]3c4ccc(O)cc4CC[C@H]3[C@@H]1CC[C@@H]2O [Estradiol] -35.3
O=C(c1ccc(OCCN2CCCCC2)cc1)c1c(-c2ccc(O)cc2)sc2cc(O)ccc12 [Raloxifene] 13.4
C[n+]1ccccc1C=NO [Pralidoxime] 1.41
Nc1c2c(nc3c1CCC3)CCCC2 [Amiridine] -17.6
NC(=O)c1cnccn1 [Pyrazinamide] -9.54
C[C@@H]1C[C@H]2[C@@H]3CCC4=CC(=O)C=C[C@]4(C)[C@@]3(F)[C@@H](O)C[C@]2(C)[C@H]1C(=O)CO [Desoximetasone] -8.43
CNC(=C[N+](=O)[O-])NCCSCc1csc(CN(C)C)n1 [Nizatidine] -29.5
O=C(O)COCCN1CCN(C(c2ccccc2)c2ccc(Cl)cc2)CC1 (stereo not given) [Virlix] -8.81
O=C1c2c(O)cc(O)cc2O[C@H](c2ccc(O)c(O)c2)[C@H]1O [Distylin] 0.864
CCC(C)(C)C(=O)O[C@H]1C[C@@H](C)C=C2C=C[C@H](C)[C@H](CC[C@@H]3C[C@@H](O)CC(=O)O3)[C@H]21 [Simvastatin] 30
Cc1cccc(Nc2ccccc2C(=O)O)c1C [Mefenamic Acid] 38.7
CC[N+](C)(CC)CCOC(=O)C(O)(c1ccccc1)C1CCCCC1 (stereo not given) [Oxyphenonium] -6.58
CC(C)NCC(O)COc1ccc(CCOCC2CC2)cc1 (stereo not given) [Betaxolol] -10.5
Cc1nnc(SCC2=C(C(=O)O)N3C(=O)[C@@H](NC(=O)Cn4cnnn4)[C@H]3SC2)s1 [Cefazolin] 6.84
CC1CNc2c(cccc2S(=O)(=O)N[C@@H](CCCNC(=N)N)C(=O)N2CC[C@@H](C)C[C@@H]2C(=O)O)C1 (stereo not given in full) [Argatroban] -49.9
C#C[C@]1(O)CC[C@H]2[C@@H]3[C@H](C)CC4=C(CCC(=O)C4)[C@H]3CC[C@@]21C [Tibolone] -13.2
CCN(CC)CCNC(=O)c1cc(Cl)c(N)cc1OC [Metoclopramide] -2.72
COc1ccnc(C[S+]([O-])c2nc3cc(OC(F)F)ccc3[nH]2)c1OC (stereo not given) [Pantoprazole] 1.97
CC(C)NCC(O)COc1cccc2[nH]ccc12 (stereo not given) [Pindolol] -3.46
C[C@H](CS)C(=O)N1CCC[C@H]1C(=O)O [Captopril] -9.32
CN1CCN(c2nc3cc(C(F)(F)F)ccc3n3cccc23)CC1 -20.7
Fc1cncnc1 [5-fluoropyrimidine] 4.98
CNCCCN1c2ccccc2CCc2ccccc21 [Desipramine] -13.3
Cc1ccc(NC(=O)c2ccc(CN3CCN(C)CC3)cc2)cc1Nc1nccc(-c2cccnc2)n1 [Imatinib mesylate] 37.1
Clc1ccc2c(c1)CCc1cccnc1C2=C1CCNCC1 [Desloratadine] -23.3
COc1cc2nc(N3CCN(C(=O)C4CCCO4)CC3)nc(N)c2cc1OC (stereo not given) [Terazosin] 2.09
CN(CCOc1ccc(NS(C)(=O)=O)cc1)CCc1ccc(NS(C)(=O)=O)cc1 [Dofetilide] -13.2
